The nature of test [1]: growth inhibition of DIPG glioma cells, dose response, cell-based, SU-DIPG-XVII, MIPE5.0, CellTiter-Glo, qHTS (AID 1347060).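 As to AC50: cells exposed to compound for 48 hours before viability readout.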 Conditions: SU-DIPG-XVII viability, CellTiter-Glo ATP luminescence. (In general: ATP-based viability assays read luminescence as a measure of living cells.)
Test [2] in a line: growth inhibition of DIPG glioma cells, dose response, cell-based, SU-DIPG-XIII, MIPE5.0, CellTiter-Glo, qHTS (AID 1347064; cut-off not given, nearly all actives have AC50 up to about 23 µM;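 as to AC50: cells exposed to compound for 48 hours before the viability read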). Conditions: SU-DIPG-XIII viability, CellTiter-Glo ATP luminescence.
A short description of test [3]: viability loss in pontine glioma line – cell-based, SU-DIPG-XXV, MIPE5.0, CellTiter-Glo, qHTS, dose response (AID 1347065).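 Also: cells exposed to compound for 48 hours before ATP readout.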 As to conditions: CellTiter-Glo ATP luminescence.
A short description of test [4]: JHH-DIPG-1 glioma cell viability, MIPE5.0 library, CellTiter-Glo luminescence, qHTS (AID 1347067).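 Also: cells exposed to compound for 48 hours before readout.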 As to conditions: JHH-DIPG-1 glioma viability, CellTiter-Glo ATP luminescence.
Test [5] can be described thus: SU-DIPG-XXV glioma cell viability, MIPE5.0 library, qHTS (AID 1347068; cut-off not given, nearly all actives have IC50 up to about 30 µM;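 as to IC50: cells exposed to compound for 48 hours before viability readout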).

Results filed as inconclusive are left out. Active and inactive are the calls of the source. Unless noted, the limit is not given here; nearly all actives have AC50 up to about 26 µM.

Usually AC50 stands for the concentration giving half of the maximal activity seen. Usually IC50 stands for the concentration that gives 50% inhibition. In the case of `CC(C)c1c2cc(-c3ccnc(NC4CCC(NC5CCOCC5)CC4)n3)ccc2nn1C` (stereo not given), the AC50 is 0.417 µM (active) in test [1], 0.372 µM (active) in test [2], 0.468 µM (active) in test [3] and 0.417 µM (active) in test [4]. For the same compound, the concentration for half-maximal inhibition (IC50) in test [5] was 0.525 µM (active).
Regarding `Cn1cc(-c2ccc(S(=O)(=O)n3ccc(/C=C/C(=O)Nc4ccccc4N)c3)cc2)cn1`, the concentration at half-maximal activity (AC50) in test [1] was 1.48 µM (active); in test [2], 3.32 µM (active); in test [3], 1.32 µM (active); in test [4], 1.86 µM (active). Also, in test [5], the half-maximal inhibitory concentration (IC50) is 5.9 µM (active).
Consider `Cc1cn(CCN2CCN(c3ccccc3-c3cc(C#N)cc(C(=O)NCCCN4CCCC4)c3)CC2)c2ccccc12`, for which the half-maximal activity concentration (AC50) in test [1] is 8.33 µM (active); in test [2] it was 10.5 µM (active); in test [3] it was 7.42 µM (active); in test [4], 8.33 µM (active). The IC50 in test [5] is 7.42 µM (active).
For `COc1cc(-c2cn(C)c(=O)c3cnccc23)cc(OC)c1CN(C)C`, the call in test [1], in test [2], in test [3], in test [4] and in test [5] was inactive.
In the case of `CS(=O)(=O)c1ccc(Oc2cc(F)cc(C#N)c2)c2c1[C@H](O)C(F)(F)C2`, the result in test [1], in test [2], in test [3], in test [4] and in test [5] was inactive.
For `C1=C/COCc2cc(ccc2OCCN2CCCC2)Nc2nccc(n2)-c2cccc(c2)COC/1`, the AC50 was 2.95 µM (active) in test [1], 2.95 µM (active) in test [2], 2.09 µM (active) in test [3] and 4.17 µM (active) in test [4]. Moreover, the IC50 in test [5] was 2.95 µM (active).
Take `Cc1cc(OCCCc2c3n(c4c(-c5c(C)nn(C)c5C)c(Cl)ccc24)[C@H](C)CN(c2cn(C)c4ccc(C(=O)O)cc24)C3=O)cc(C)c1Cl`: the AC50 in test [1] is 0.833 µM (active); in test [2] it was 5.25 µM (active); in test [3], 0.468 µM (active); in test [4] it was 9.34 µM (active). Besides, the IC50 in test [5] is 3.72 µM (active).
For `COC(=O)Nc1cc(Nc2cc(NC3CC3)c3ncc(C#N)n3n2)c(Cl)c(N2CCN(C)CC2)c1` the same measures were 5.25 µM (active), 3.72 µM (active), 2.63 µM (active), 2.95 µM (active) and 23.5 µM (active).
Regarding `O=C(CCCCCCC(=O)N/N=C/c1ccc(N(c2ccccc2)c2ccccc2)cc1)NO`, the half-maximal activity concentration (AC50) in test [1] was 20.9 µM (active); in test [2], 20.9 µM (active); in test [3], 14.8 µM (active); in test [4], 11.8 µM (active). Besides, the compound was called inactive in test [5].
As to `NC(=O)c1ccccc1Nc1ccnc(Nc2cccc(O)c2)n1`, the AC50 in test [1] was 2.63 µM (active); in test [2] it was 5.25 µM (active); in test [3], 1.32 µM (active); in test [4], 18.6 µM (active). Besides, the IC50 in test [5] is 4.68 µM (active).
In the case of `C=CC(=O)N1CCC(Oc2cc3c(Nc4ccc(Cl)c(Cl)c4F)ncnc3cc2OC)CC1`, the AC50 was 6.61 µM (active) in test [1], 5.25 µM (active) in test [2], 3.32 µM (active) in test [3] and 5.25 µM (active) in test [4]. Besides, in test [5], the IC50 is 16.6 µM (active).
On to `Nc1nc(Nc2ccc3c(c2)CC[C@@H](N2CCCC2)CC3)nn1-c1cc2c(nn1)-c1ccccc1CCC2`, for which the AC50 in test [1] was 9.34 µM (active); in test [2] it was 16.6 µM (active); in test [3] it was 6.61 µM (active); in test [4], 20.9 µM (active). Moreover, the IC50 in test [5] was 26.3 µM (active).
Consider `CN(C)CCNC(=O)COc1c2cccc1Cc1cccc(c1OCC(=O)NCCN(C)C)Cc1cccc(c1OCC(=O)NCCN(C)C)Cc1cccc(c1OCC(=O)NCCN(C)C)C2`, for which the call in test [1], in test [2], in test [3], in test [4] and in test [5] was inactive.
For the compound `CN1C(=O)[C@@H](NC(=O)c2cc(Cc3ccccc3)on2)COc2ccccc21`, the compound was classed as inactive in test [1], in test [2], in test [3], in test [4] and in test [5].
In the case of `CC1(C)CN(C(=O)c2ccc(-c3cccc4nc(NC(=O)C5CC5)nn34)cc2)C1`, the call in test [1], in test [2], in test [3], in test [4] and in test [5] was inactive.
Regarding `COc1ccc(Cl)cc1-c1cc(=O)[nH]c(=S)n1CC(N)=O`, the outcome in test [1], in test [2], in test [3], in test [4] and in test [5] was inactive.
As for `CNC(=O)CCc1cc(-c2ccc(-c3ccc(C(F)(F)F)cc3)cc2)n(-c2ccc(N3CCNCC3)cc2)n1`, the AC50 in test [1] is 5.25 µM (active); in test [2] it was 7.42 µM (active); in test [3], 2.63 µM (active); in test [4], 3.72 µM (active). In test [5], the concentration for half-maximal inhibition (IC50) was 9.34 µM (active).
For `Cc1cc2cc(Oc3ccnc(Nc4cccc(CS(=O)(=O)NCCN(C)C)c4)n3)ccc2[nH]1` the same measures were 4.68 µM (active), 8.33 µM (active), 5.9 µM (active), 20.9 µM (active) and 18.6 µM (active).
`CC(C)n1cc(-c2ccc3c(c2)N(C)CC3)c2c(NS(=O)(=O)c3ccn(C)n3)ccnc21`: the compound was classed as inactive in test [1], in test [2], in test [3], in test [4] and in test [5].
On to `CCc1c(-c2ccccc2C)nc2c(C#N)c[nH]n2c1=O`, for which the outcome in test [1], in test [2], in test [3], in test [4] and in test [5] was inactive.
On to `NS(=O)(=O)NCCNc1nonc1C(=Nc1ccc(F)c(Br)c1)NO`, for which the compound was classed as inactive in test [1], in test [2], in test [3], in test [4] and in test [5].
Regarding `C=C1C(=O)O[C@H]2C[C@H](C)C(/C=C/C(C)=O)=CC[C@H]12`, the AC50 in test [1] is 4.17 µM (active); in test [2], 2.63 µM (active); in test [3], 4.68 µM (active); in test [4] it was 3.32 µM (active). The IC50 in test [5] was 7.42 µM (active).

(Values after PubChem BioAssay.)
